Screens as filed in PubChem BioAssay.
Shown are actives, neighbours in structure and some others; about 2.2% of the full set was active somewhere.
NTR1 agonist: activates human neurotensin receptor 1. NTR1-U2OS beta-arrestin-GFP spot imaging, agonist mode. activation, % at 20 µM. P30989. 330,000 compounds, 0.17% hits;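 active means activation at or above 40% of the spot to cytoplasm intensity ratio, with at least 20 cells analyzed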
CHO-K1 Ca antag: M1 antagonist counterscreen hit in parental CHO-K1 cells | ATP-induced calcium, Fluo-8 fluorescence | inhibition, % at 3 µM | 360,000 compounds, 0.6% hits;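 active means inhibition above a per-plate cutoff, the plate's mean sample inhibition plus 3 SD, cut at about 24% in these data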
M1 ag parental: counter-screen for M1 agonists: effect in parental CHO-K1 cells; Fluo-8 calcium fluorescence; scaled to maximal ATP response, vehicle zero; activation, % at 3 µM; 360,000 compounds, 0.48% hits; in the data active means activation above about 15%;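 further: untransfected CHO-K1 host cells lacking M1 receptor as counterscreen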
ANO1 block: mouse TMEM16A channel inhibition, primary screen. HEK293 TMEM16A/YFP iodide influx fluorescence, ionomycin. Q8BHY3. AID 588511. normalized B-score (activity score, 25-100; higher = stronger inhibition) at 10 µM. 310,000 compounds, 1.2% hits;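 active means ratio plate-corrected score three or more library SD toward inhibition, starting fluorescence score within five deviations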;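 further: score derived from kinetic fluorescence span divided by baseline fluorescence per well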
CHO-K1 Ca PAM: M1 PAM counterscreen hit in parental CHO-K1 cells. ATP EC20, Fluo-8 calcium fluorescence; 0% at ATP EC20, 100% at ATP max. activation, % at 3 µM. 360,000 compounds, 0.02% hits;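 active means activation above the run cutoff, the mean activation of all test compounds plus 3 SD, cut at about 40% in these data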;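 further: peak over basal fluorescence ratio in a 140 s read after ATP addition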
TMEM16A act: activates or potentiates the mouse TMEM16A chloride channel | Q8BHY3 | HEK293 TMEM16A/YFP-H148Q/I152L, iodide quench fluorescence; stronger effect = lower value | B-score at 10 µM | 340,000 compounds, 0.3% hits | AID 623877;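 active means fluorescence-ratio B-score plate-corrected deviation score at least 3 library SD below zero, with starting fluorescence score within 5 deviations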;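 further: channel opened by trigger with iodide after compound preincubation; score built on the fluorescence ratio of max minus min over baseline; more negative score means more quench and so TMEM16A activation or potentiation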
TMEM16A reconf: re-confirmation of mouse TMEM16A chloride channel inhibitors | HEK293 TMEM16A/YFP-H148Q, iodide quench fluorescence; ionomycin added to raise cell calcium | shares compounds with ANO1 block | inhibition, % at 10 µM | 2,300 compounds, 39% hits;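 active means mean duplicate percent inhibition, scaled so buffer wells are 0 and the reference blocker 100, over three buffer SD above buffer mean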
HEK293 Ca mobil: calcium mobilization counter-screen hit for TMEM16A inhibitor series. shares compounds with ANO1 block. TMEM16A/YFP HEK293, Fluo4 calcium mobilization. calcium response (% of ionomycin), % at 10 µM. 2,300 compounds, 2% hits;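 active means duplicate-averaged calcium signal over 20% of the ionomycin maximum, relative to buffer baseline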;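 further: each well's signal is peak minus trough fluorescence divided by its pre-addition baseline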
Parental YFP cnt: parental YFP-HEK293 iodide quench counter-screen activity; shares compounds with ANO1 block; ionomycin; YFP ratio F(max-min)/F0 at 10 µM; 2,300 tested, under 10 active; AID 652233;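 active means yellow fluorescent protein signal ratio exceeding the buffer control mean by over 5 SD of those controls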;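 further: ratio is mean of duplicate wells from kinetic YFP trace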
ClC-1 rat inh: selectivity of TMEM16A inhibitors: inhibition of rat ClC-1 chloride channel; ratio percent, % at 10 µM; 2,300 tested, under 10 active; shares compounds with ANO1 block; AID 652236; CHO ClC-1-YFP, iodide influx fluorescence quench; iodide control reads 0, buffer control 100;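 active means duplicate-mean ratio percent above the mean of iodide-only control wells, which defines zero, plus 5 of their SD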;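 further: higher percent means stronger block of ClC-1 iodide influx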
Target sequence (P35524 whole entry, looked up): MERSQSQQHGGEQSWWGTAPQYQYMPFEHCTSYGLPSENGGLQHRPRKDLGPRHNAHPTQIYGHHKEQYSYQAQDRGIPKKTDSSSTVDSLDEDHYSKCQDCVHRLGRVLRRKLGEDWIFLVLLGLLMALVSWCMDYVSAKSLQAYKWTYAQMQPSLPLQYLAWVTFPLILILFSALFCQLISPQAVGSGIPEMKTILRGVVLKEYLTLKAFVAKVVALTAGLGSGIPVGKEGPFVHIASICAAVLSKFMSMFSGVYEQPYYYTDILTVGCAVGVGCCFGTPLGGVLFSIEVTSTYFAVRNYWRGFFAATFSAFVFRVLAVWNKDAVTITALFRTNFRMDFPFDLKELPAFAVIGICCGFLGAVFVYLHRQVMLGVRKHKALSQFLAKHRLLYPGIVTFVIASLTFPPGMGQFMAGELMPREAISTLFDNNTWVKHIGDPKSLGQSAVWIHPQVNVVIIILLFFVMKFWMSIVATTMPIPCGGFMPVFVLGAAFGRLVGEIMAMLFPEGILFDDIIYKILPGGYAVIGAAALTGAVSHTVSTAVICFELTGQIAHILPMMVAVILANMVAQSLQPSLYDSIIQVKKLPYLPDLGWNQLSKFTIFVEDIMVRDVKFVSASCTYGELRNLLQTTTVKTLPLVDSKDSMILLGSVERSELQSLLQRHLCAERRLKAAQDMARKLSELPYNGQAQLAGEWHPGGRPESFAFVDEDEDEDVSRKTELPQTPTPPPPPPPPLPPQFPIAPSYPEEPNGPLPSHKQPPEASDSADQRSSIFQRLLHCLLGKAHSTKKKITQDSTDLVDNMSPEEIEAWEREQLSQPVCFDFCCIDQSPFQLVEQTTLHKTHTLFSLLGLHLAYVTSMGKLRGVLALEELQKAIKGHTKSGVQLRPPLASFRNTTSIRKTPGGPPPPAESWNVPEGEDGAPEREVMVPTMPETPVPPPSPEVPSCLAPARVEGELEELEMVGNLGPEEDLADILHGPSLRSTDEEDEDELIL
A number is an active result; i = inactive; nt = no result given.

SMILES	NTR1 agonist	CHO-K1 Ca antag	M1 ag parental	ANO1 block	CHO-K1 Ca PAM	TMEM16A act	TMEM16A reconf	HEK293 Ca mobil	Parental YFP cnt	ClC-1 rat inh
O=C(c1ccco1)[C@@H]1[C@@H]2C(=O)N(c3ccc(F)cc3)C(=O)[C@@H]2[C@H]2C=Cc3ccccc3N21	nt	i	i	i	i	i	nt	nt	nt	nt
Cc1nc2ccccc2c2c1CC(C(C)(Cl)Br)O2 (stereo not given)	i	i	i	25	i	i	18%	i	i	i
CCOC(=O)C1CCN(S(=O)(=O)C(F)(F)c2nc3ccccc3s2)CC1	i	i	i	100	i	i	30%	i	i	i
Cc1ccc(Cc2c(C3CCCCC3)nc3c4ccccc4ccn23)cc1	nt	i	i	nt	i	nt	nt	nt	nt	nt
C(=C\c1ccccc1)/CN1CCN(c2ncnc3c2oc2ccccc23)CC1	i	i	i	100	i	i	33.5%	i	i	i
COc1ccc([N+](=O)[O-])cc1NC(=O)Cc1ccccc1Cl	i	i	i	i	i	i	nt	nt	nt	nt
O=C(CC1C(=O)NCCN1Cc1ccccc1)NC1CCCCC1 (stereo not given)	nt	i	i	nt	i	nt	nt	nt	nt	nt
O=C(Nc1cccc([N+](=O)[O-])c1)c1cccc(C(=O)Nc2cccc([N+](=O)[O-])c2)c1	i	i	i	i	i	i	nt	nt	nt	nt
O=C(COC(=O)C12CC3CC(CC(O)(C3)C1)C2)Nc1ccc(OC(F)F)cc1	i	i	i	nt	i	i	nt	nt	nt	nt
CCCS(=O)(=O)N1CCC(C(=O)NCCCOC)CC1	i	i	i	100	i	i	i	i	i	i
Cc1nn(-c2nc(-c3ccco3)cc(C(F)(F)F)n2)c(C)c1Br	i	i	i	25	i	i	i	i	i	i
O=C(Cc1ccccc1)Nc1cc(C(=O)c2ccccc2)ccc1N1CCOCC1	i	i	i	100	i	i	i	i	i	i
CCOc1c(Cl)cc(C(=O)Nc2ccccc2C(=O)O)cc1Cl	i	i	i	100	i	i	50%	i	i	i
c1ccc(-c2nc(CSc3nnc(-c4cccs4)o3)cs2)cc1	i	i	i	100	i	i	i	i	i	i
CCOC(=O)c1ccccc1NS(=O)(=O)c1ccc(OCC)cc1	i	i	i	25	i	i	i	i	i	i
CC(=O)c1sc(NC(=O)C2(F)C(F)(F)C(F)(F)C(F)(F)C(F)(F)C2(F)F)nc1C	i	26	i	100	i	i	43%	i	i	i
O=C(CCN1CCOCC1)Nc1ccccc1	i	i	i	100	i	i	i	i	i	i
CCOC(=O)C1(C)CCN1C(=O)c1ccc(C(F)(F)F)cc1 (stereo not given)	nt	i	i	nt	i	nt	nt	nt	nt	nt
CCOC(=O)c1c(-c2ccc(-c3ccccc3)cc2)csc1NC(=O)C1C2CCC(O2)C1C(=O)O (stereo not given)	i	i	i	100	i	i	70%	i	i	i
CCCc1cc(=O)oc2cc(C)c(CN3CCCC3)c(O)c12	i	i	i	i	i	i	i	i	i	i
O=C(NCCc1ccc(Cl)cc1)c1cccc(S(=O)(=O)N2CCCC2)c1	nt	i	i	nt	i	nt	nt	nt	nt	nt
CC(=O)c1cccc(NC(=O)c2ccc(-n3cncn3)c3ccoc23)c1	nt	i	i	nt	i	nt	nt	nt	nt	nt
CCOC(=O)c1cnc2c(cnn2C)c1NCCC#N	i	i	i	i	i	i	nt	nt	nt	nt
CCCCN(Cc1ccccc1)S(=O)(=O)c1cc(Br)cc2c1N(C(C)=O)C(C)C2 (stereo not given)	i	i	i	25	i	i	i	i	i	i
CN(C)c1ccccc1C(=O)N1CCCC(C(=O)c2ccc3ccccc3c2)C1 (stereo not given)	i	i	i	100	i	i	i	i	i	i
SMILES	NTR1 agonist	CHO-K1 Ca antag	M1 ag parental	ANO1 block	CHO-K1 Ca PAM	TMEM16A act	TMEM16A reconf	HEK293 Ca mobil	Parental YFP cnt	ClC-1 rat inh
Cc1ccc(Oc2ccccc2NC(=O)CSCC(=O)Nc2cc(C)on2)cc1	i	i	i	i	i	i	22%	i	i	i
O=C(CSc1nnc(Cc2cc(=O)[nH]c(=O)[nH]2)n1-c1ccccc1)N1CCCCC1	i	i	i	i	i	i	i	i	i	i
CCc1ccc(CNc2ccc(N3CCN(C(C)=O)CC3)cc2)cc1	i	i	i	25	i	i	i	i	i	i
Oc1ccc(NCc2cccc(OCc3ccccc3)c2)cc1	i	i	i	25	i	i	i	26.5%	i	i
Cc1ccc(C(C)C)c(Oc2nnnn2-c2ccccc2)c1	i	i	i	25	i	i	26%	i	i	i
CC(NC(=O)c1ccc(Cl)c(S(=O)(=O)NC2CC2)c1)c1ccco1 (stereo not given)	nt	i	i	nt	i	nt	nt	nt	nt	nt
COc1cc2nc(CN3CCN(S(=O)(=O)c4ccccc4[N+](=O)[O-])CC3)[nH]c(=O)c2cc1OC	nt	i	i	nt	i	nt	nt	nt	nt	nt
O=C1CC(O)(C(F)F)Oc2ccc3ccccc3c21 (stereo not given)	i	i	i	i	i	i	nt	nt	nt	nt
CCOC(=O)c1cc(NC(=O)N(C(C)C)C(C)C)c(C)nc1C	i	i	i	i	i	i	nt	nt	nt	nt
COc1ccccc1CN(C)C[C@@H]1OCc2cnnn2CCCC(=O)N([C@H](C)CO)C[C@H]1C	nt	i	i	nt	i	nt	nt	nt	nt	nt
Cc1cccc2sc(NC(=O)CN(C)S(=O)(=O)c3ccc(Br)s3)nc12	i	i	i	100	i	i	i	i	i	i
COc1cccc(CNC(=O)[C@@H]2CCCN2C(=O)[C@H]2CCCCN2C(=O)c2cccc(OC)c2)c1	nt	i	i	nt	i	nt	nt	nt	nt	nt
CCOC(=O)c1[nH]c(C)c(C(=O)Nc2ccc3c(c2)OCCO3)c1C	i	i	i	25	i	i	i	i	i	i
Cc1ccccc1OCC(=O)Nc1ccc(C)c(S(=O)(=O)N2CCCCCC2)c1	i	i	i	25	i	i	i	i	i	i
CCC(=O)N1CCCC(C)(C(=O)Nc2ccc(OC(F)F)cc2)C1 (stereo not given)	nt	i	i	nt	i	nt	nt	nt	nt	nt
NC(=S)N/N=C\c1c2ccccc2cc2ccccc12	nt	i	i	i	i	i	nt	nt	nt	nt
CCOc1ccc(CCNC(=O)COC(=O)c2ccc[nH]c2=O)cc1OCC	i	i	i	nt	i	i	nt	nt	nt	nt
COC(=O)c1[nH]c2ccc(C)cc2c1NC(=O)CN1CCN(c2ccccc2)CC1	i	i	i	100	i	i	20.5%	i	i	i
